Shown are actives, neighbours in structure and some others; about 1.8% of the full set was active somewhere.
BH1578 lux ind: induces V. cholerae light production without autoinducers. V. cholerae BH1578 lux reporter, luminescence, 6 h. activation, % at 18.7 µM. AID 588436. actives 0.16% (n = 350,000); in the data active = activation mostly above about 9.7%, no sharp cut-off
MazF activator: increases E. coli MazEF RNase cleavage of RNA; FAM/BHQ RNA-DNA oligo cleavage fluorescence, 5 h; activation, % at 20 µM; actives 0.32% (n = 350,000); AID 504720; in the data active = activation above about 50%
Target sequence (P0AE70 whole entry, looked up): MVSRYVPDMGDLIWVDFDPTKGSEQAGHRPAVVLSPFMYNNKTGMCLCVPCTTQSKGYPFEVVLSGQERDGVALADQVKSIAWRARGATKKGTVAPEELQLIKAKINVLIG
CCHF vOTU inh: CCHFV vOTU protease inhibition | Pep-AMC fluorescence | AID 651958 | inhibition, % at 11.5 µM | actives 0.55% (n = 370,000); in the data active = inhibition above about 30%; also: 0% = vehicle wells with enzyme and 100% = no enzyme wells
Y pestis TopoI: Y. pestis Topo-I inhibition via cleavage products | Y. pestis Topo-I cleavage product accumulation, plate reader | activity, % at 10 µM | actives 0.064% (n = 360,000) | AID 504884; in the data active = activity above about 50%, passing the limit was not always enough
PrPC TRFRET: reduces human prion protein on the cell surface. cell surface PrPC, TR-FRET read-out. actives 0.43% (n = 370,000). P04156. inhibition, % at 13.8 µM; in the data active = inhibition above about 24%; also: 0% = median of the test wells and 100% = reference compound wells
VHR inh abs: DUSP3 (human) phosphatase inhibition | AID 1654 | actives 0.52% (n = 290,000) | inhibition, % at 13.3 µM | recombinant VHR phosphatase, pNPP absorbance; in the data active = inhibition above about 50%
Target sequence (P51452 whole entry, looked up): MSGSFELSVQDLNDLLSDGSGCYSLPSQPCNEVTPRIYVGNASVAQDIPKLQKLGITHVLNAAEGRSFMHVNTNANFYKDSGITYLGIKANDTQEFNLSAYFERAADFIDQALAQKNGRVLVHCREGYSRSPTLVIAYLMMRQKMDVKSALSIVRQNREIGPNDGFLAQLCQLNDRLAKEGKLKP
PrPC confirm: confirmation of inhibitors of cell surface human prion protein; shares compounds with PrPC TRFRET; cell surface PrPC level, TR-FRET; inhibition, % at 13.8 µM; actives 65% (n = 1,500); AID 743200; in the data active = inhibition above about 25%
LD9 tox: counter-screen for PrPc inhibitors: cytotoxicity in LD9 cells; luminescence viability; AID 743201; actives 29% (n = 1,500); inhibition, % at 13.8 µM; shares compounds with PrPC TRFRET; in the data active = inhibition above about 9.5%
* marks the source's active call; other numbers are inactive results; i = inactive; / = no result given.

SMILES	BH1578 lux ind	MazF activator	CCHF vOTU inh	Y pestis TopoI	PrPC TRFRET	VHR inh abs	PrPC confirm	LD9 tox
C=CCNC(=O)NC[C@@]1(C(=O)OC)CC(=O)N(C)[C@@H]1c1ccccc1	/	/	-3	/	2	/	/	/
O=C(COc1cccc2cccnc12)Nc1cccc(S(=O)(=O)N2CCCC2)c1	1	-5	14	-5	31*	/	5	0
CN(C)c1ccc(NC(=O)CSc2n[nH]c(-c3ccncc3)n2)cc1	-3	3	-1	-1	4	/	/	/
O=C(CSc1nnc(-c2cccnc2)o1)Nc1cccc(F)c1	1	1	-12	-3	5	/	/	/
OCCn1c(SCCOc2ccccc2F)nc2ccccc21	0	2	5	-1	-1	1	/	/
Nn1c(SCC(=O)Nc2ccc(OCc3ccccc3)cc2)nnc1-c1cc(-c2ccc(Cl)cc2)n[nH]1	/	/	2	/	-1	/	/	/
Cc1cccc(COc2ccccc2C(=O)OCC(=O)N(C)c2c(N)n(Cc3ccccc3)c(=O)[nH]c2=O)c1	i	-3	-5	29	7	20	/	/
Cc1cc2cc(CNC(=O)C(C)Oc3ccccc3)ccc2n1C (centres undefined)	-3	-1	3	-1	36*	14	20	-5
CN(C(=O)COc1ccccc1C(=O)NCCOc1ccccc1)c1ccccc1	4	-3	-1	16	80*	23	83*	95*
CCc1ccc(NC(=O)c2nc(S(=O)(=O)Cc3ccccc3)ncc2Cl)cc1	i	/	14	27	64*	-3	24	96*
Cn1c(=O)c2cc(NC(=O)NCc3ccccc3)ccc2n1Cc1cccc(C(F)(F)F)c1	0	/	-119	31	25*	/	15	-3
COC(=O)[C@]12C[C@H](CC(=O)N3CCN(C(=O)C4CC4)CC3)C(=O)N(CCC3=CCCCC3)C1=C[C@H](C(C)(C)C)O[C@@H]2C	/	/	25	/	4	/	/	/
Cc1c(N/N=C(\C#N)C(=O)c2ccc(Cl)cc2)c(=O)n(-c2ccccc2)n1C	0	-2	18	7	34*	7	26*	25*
O=C(O)CCC(=O)NNC(=O)COc1ccc2ccccc2c1Br	1	-5	2	0	46*	40	85*	-1
CCN(CC)S(=O)(=O)c1ccc(C(=O)NCc2ccc3c(c2)cc(C)n3C)cc1	i	-10	18	13	36*	15	2	-2
CCCc1nc(SCC(=O)NNC(=O)C2CCCCC2)c2ccccc2n1	i	-15	-11	4	41*	4	110*	-3
O=C(O)c1cc(-c2ccc(Br)s2)nc2ccccc12	-1	-11	-12	-5	33*	-2	53*	-7
CCN(Cc1ccc(OC)c(COC)c1)CC1CCCN(CCc2cccc(F)c2)C1 (centres undefined)	-2	-8	-10	31	-1	36	/	/
CC1=C(C(=O)N(C)C)CC(CC(=O)NCc2cccc3ccccc23)C(=O)N1Cc1ccc(C(C)(C)C)cc1 (centres undefined)	/	/	9	/	-3	/	/	/
O=c1c(-c2ccc(O)cc2)coc2cc(O)ccc12	-1	2	-7	-2	1	/	/	/
CCC(C)C1NC(=O)C(NC(=O)C(CC(C)C)N(C)C(=O)C2CCCN2C(=O)C(C)O)C(C)OC(=O)C(Cc2ccc(OC)cc2)N(C)C(=O)C2CCCN2C(=O)C(CC(C)C)NC(=O)[C@H](C)C(=O)[C@H](C(C)C)OC(=O)CC1O (some centres undefined)	6	5	29	13	97*	/	98*	64*
COc1ccccc1NC(=S)NCc1ccc2c(c1)cc(C)n2C	i	12	9	-15	50*	10	7	-10
CCn1c(-c2ccsc2)nc2c1c(=O)[nH]c(=O)n2Cc1ccccc1	0	3	-9	-2	-2	-15	/	/
Cc1ccc(Cl)cc1NC(=O)c1ccc(Cn2cc(Cl)cn2)cc1	0	-3	7	1	27*	-11	24	3
CSCCC(NC(=O)c1ccccc1Br)C(=O)NNC(=O)c1cc(C)oc1C (centres undefined)	i	-1	-8	-1	7	/	/	/
SMILES	BH1578 lux ind	MazF activator	CCHF vOTU inh	Y pestis TopoI	PrPC TRFRET	VHR inh abs	PrPC confirm	LD9 tox
COC(=O)[C@]12C[C@H](CC(=O)N3CCCC3)C(=O)N(CCC3=CCCCC3)C1=C[C@H](C1CCCC1)O[C@@H]2C	/	/	22	/	6	/	/	/
O=S1(=O)CC(N2CCN(CCO)CC2)CN1Cc1cn(Cc2ccc(C(F)(F)F)cc2)nn1 (centres undefined)	/	/	10	/	-3	/	/	/
Cc1ccc[n+](C2=C([O-])c3ccccc3C(=O)C2=O)c1	/	/	6	/	-58	/	/	/
COc1ccc(OC(F)(F)F)cc1CC1(C)C(=O)Nc2ccc(S(=O)(=O)NC3CCCCC3)cc21 (centres undefined)	0	/	16	21	36*	/	29*	-1
Cc1ccc(CN2CCCCC(NC(=O)c3ccc(-c4ccccc4)cc3)C2=O)cc1 (centres undefined)	/	/	2	/	1	/	/	/
COc1cccc2cc3c(nc12)C[C@@H]1CCCC(=O)N2CCC[C@@]12C3	/	/	/	/	-2	/	/	/
CC[C@H]1CN2CCc3cc(OC)c(OC)cc3C2C[C@@H]1C[C@H]1NCCc2cc(OC)c(OC)cc21 (some centres undefined)	i	5	-6	-2	92*	/	98*	50*
CCOC(=O)N1CCN(C(=O)/C(=C/c2ccc(OC)c(OC)c2)NC(=O)c2ccccc2)CC1	i	-1	-10	1	29*	10	-1	-4
CCCc1c(-c2ccc(F)cc2F)ncn1Cc1cccc(-c2ccccc2)c1	/	/	25	/	30*	/	18	8
O=C(CSc1nc2cc(C(=O)O)ccc2c(=O)n1-c1ccc(F)cc1)Nc1ccc(F)c(F)c1F	-8	1	-8	-4	2	-6	/	/
Cn1c(=O)c(NCCO)c2c3c(cccc31)C(=O)c1ccccc1-2	0	-490	2	-4	-28	-9	/	/
CSc1nc2c([nH]1)c(=S)n(C)c(=O)n2C	i	5	11	-2	34*	/	0	-1
CCCn1c(N)c(C(=O)CSc2nnc(N)s2)c(=O)[nH]c1=O	i	-5	7	7	42*	/	43*	4
C[C@@H]1COC(=O)[C@H](Cc2ccc(F)cc2)C/C=C\C[C@@H](CC(=O)NCCO)C(=O)N1	i	4	6	-1	44*	/	7	-3
N#CC(C#N)=NNc1ccc(-n2ccc(C(F)(F)F)n2)cc1	-1	-9	9	-8	32*	-8	43*	39*
Cc1nonc1NC(=O)CSc1nc(C2CCCCC2)nc2ccccc12	0	1	3	8	50*	2	53*	-12
CCC(=O)N1CCc2cc(Br)c(S(=O)(=O)NCCCN(C)Cc3ccccc3)cc21	/	/	-3	/	-9	/	/	/
CCn1c(CNC(=O)c2ccco2)nnc1SCC(=O)Nc1ccccc1Cl	1	12	7	6	8	22	/	/
